Consider 40 sequences from the supplement of paper PMC6555819.

The test system of the first assay is LXRa:RXRa (NR concentration 270 nM, RXRa partner concentration 90 nM). The experiment in a line: PBM binding z-score (relative to random genomic background probes); higher = stronger binding; sequences stand for … in GC…GCGATTGACAGCGTAGAATGAAGG
Summed up: (§1)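 Each nuclear receptor dimer, without ligand, was incubated for 1 h on custom Agilent 4×180K protein-binding microarrays. Binding was detected with antibodies against each partner (one per run), and scanned fluorescence was regression-normalized. The binding z-scores are referenced to random human genomic background probes.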
ATATGTAGGTTAGCTGGGGTCGTTCAGACTAGGC had a PBM binding z-score of 3.09.
The same measure, in the same setting: as for ACTATTAGTGGACTTAGGGCAACCGATACGACGC, the figure is -0.113.
Still for that read-out and setting: the result for CGTCCAAGGTCATGGTCAGTGAAAGAGACTCGAA reads 5.27; that for TCTTGTTGATCAAGCAGGTTAAGAAAGCCTGAGT, 0.33; that for GTACCAAGGTGAATAGATCGTTGATGAGTAGGCG, 0.133.
On the same count and under the same terms, the result for GCTCGAAGGACAAGGTCAGAGCTTTGTCCGTAGA reads 1.79.
Regarding TCGAGTAGGTTACCAATGGGGCATACAGCTTTCT, the PBM binding z-score came to 1.55.
GCTGCTAGGTCACGTTGGTCAGCTAACGGGTACG gave a PBM binding z-score of 2.38.
Same read-out and setting: the result for CGTCCAAGGTCAGCAGGTCTGTGAAAGCGACGTG reads 3.02.
ACTTACGGGTCAACGAGGATATAGCACGCGTATA: the PBM binding z-score was determined as 4.05.
Same read-out and setting: as for CTACCAAGGTGAACAAGGTGGTTGATTACTATTC, the figure is 0.0424; as for GGAACGAGTGCAAAGTTGATAGCATCTGTCGACG, -0.0741.
Take CGTCCAAGGTCAGCATGTCAGTGAAAGCGACGTG: the PBM binding z-score was 3.16.
Consider ATATGTAGGTTTGCTGGGGTCATTCAGACTAGGC, for which the PBM binding z-score is 3.85.
Still for that read-out and setting: as for TCTAGCAGGCCAGAGGGTCAATCAAGAGGTACGG, the figure is 1.33.
On the same count and under the same terms, as for GATGCTAGGTCAACTGATGGTCAGCTAAAGCTCG, the figure is 3.15.
On the same count and under the same terms, as for GCTATTAGTTAAAAGGGCAACCGAATGATTCTCG, the figure is 0.439; as for ATCTCTAGCTAAAGATAGTTCAGTGAATGCAAAT, -0.141.
Sequence GATACAGGTTCAGCTAGAGGCCAGAGTATGGAAA returned a PBM binding z-score of 0.656.
The same measure, in the same setting: the result for CCTTACGGGTCACTCCAGGTTAAAGCATCGGAGT reads 7.96.
On the same count and under the same terms, as for TCTTGTAGATCAAAGGTTAAGAATGCCGAAGCCT, the figure is 2.06.
The same measure, in the same setting: as for TAGCCTAGGTCTGATCGGGCCAGTATACGCTATA, the figure is -0.943; as for ACTAGCAGGCCATGTTTGGGTCACTCAAACAAAG, -0.058.
With GCTGCTAGGTCAAGTTGGTCAGCTAACGGGTACG, the PBM binding z-score was found to be 3.29.
On the same count and under the same terms, the result for CAAACTACGTCAAGAGGTCAAAGTCCGCTTCCCG reads 5.77.
For the sequence AGTTACGGGTCAACGAGGTTATAGCACGCGTATA, the PBM binding z-score amounted to 5.15.
Same read-out and setting: as for ATCGCTAGGTAAAGTTCAGTGAAAGATCGATAGA, the figure is 1.22; as for GCTGCTAGGTAAACTGATGGTCAGCTAAAGCTCG, -0.492.
Still for that read-out and setting: the result for TCATATAGGTAAATGCTAGGTGCAAGTCCGATCT reads 0.526; that for CGTCCTAGGTCAAGGTCAGTGAAAGAGACTCGAA, 4.07.
The same measure, in the same setting: as for GCATATAGGTAATAAAAGGTGAAAGTCCGATTGT, the figure is 4.97; as for GCGACTGGGGCATCAGCAGGTCACCATAACTTAA, 1.37.
For the sequence CCTCGGAGGACAGAAGCTCAGAGCTGTCCGCTTT, the PBM binding z-score is -0.517.
On the same count and under the same terms, as for TCTATTAGTTGAAGGGCAAGCGACGAGTCCGTTT, the figure is 1.02; as for TGTCAAAGTTCAAACGTAACGTAAGTATCCACAC, 6.81; as for CCTTACGGGTCACTGCAGGTTATAGCATCGGAGT, 7.22.
For the sequence CTAACTAGGTCAGAACAGGACAGTGAAGGATGAT, the PBM binding z-score was 0.974.
Still for that read-out and setting: as for TCTCGGAGGACACGATAGGTCAGAGCTCGACATC, the figure is 1.92; as for AAACCAAGGTGATCGTGAGGTCGTTGATACTAAC, 1.29.
Same read-out and setting: as for CATACAGGGTCAGCTAGGCCAGAGTAGGGACGGC, the figure is 2.84.

In the next assay the test system is LXRa homodimer (NR concentration 270 nM). Described as above. Summed up:
as §1
Take ATATGTAGGTTAGCTGGGGTCGTTCAGACTAGGC: the PBM binding z-score is 0.399.
The same measure, in the same setting: as for ACTATTAGTGGACTTAGGGCAACCGATACGACGC, the figure is -0.0613; as for CGTCCAAGGTCATGGTCAGTGAAAGAGACTCGAA, 0.622; as for TCTTGTTGATCAAGCAGGTTAAGAAAGCCTGAGT, -0.00348.
GTACCAAGGTGAATAGATCGTTGATGAGTAGGCG displayed a PBM binding z-score of -0.179.
GCTCGAAGGACAAGGTCAGAGCTTTGTCCGTAGA yielded a PBM binding z-score of -0.456.
Still for that read-out and setting: as for TCGAGTAGGTTACCAATGGGGCATACAGCTTTCT, the figure is -0.441.
GCTGCTAGGTCACGTTGGTCAGCTAACGGGTACG yielded a PBM binding z-score of 0.0398.
The same measure, in the same setting: the result for CGTCCAAGGTCAGCAGGTCTGTGAAAGCGACGTG reads -0.272; that for ACTTACGGGTCAACGAGGATATAGCACGCGTATA, 0.457; that for CTACCAAGGTGAACAAGGTGGTTGATTACTATTC, -0.231.
On the same count and under the same terms, as for GGAACGAGTGCAAAGTTGATAGCATCTGTCGACG, the figure is -0.379; as for CGTCCAAGGTCAGCATGTCAGTGAAAGCGACGTG, -0.309.
Same read-out and setting: the result for ATATGTAGGTTTGCTGGGGTCATTCAGACTAGGC reads 1.58.
TCTAGCAGGCCAGAGGGTCAATCAAGAGGTACGG yielded a PBM binding z-score of -0.494.
The same measure, in the same setting: as for GATGCTAGGTCAACTGATGGTCAGCTAAAGCTCG, the figure is 0.377; as for GCTATTAGTTAAAAGGGCAACCGAATGATTCTCG, 0.409; as for ATCTCTAGCTAAAGATAGTTCAGTGAATGCAAAT, 0.164.
Turning to GATACAGGTTCAGCTAGAGGCCAGAGTATGGAAA, the PBM binding z-score is -0.157.
The same measure, in the same setting: as for CCTTACGGGTCACTCCAGGTTAAAGCATCGGAGT, the figure is 2.58; as for TCTTGTAGATCAAAGGTTAAGAATGCCGAAGCCT, 0.248.
Consider TAGCCTAGGTCTGATCGGGCCAGTATACGCTATA, for which the PBM binding z-score was -0.639.
ACTAGCAGGCCATGTTTGGGTCACTCAAACAAAG gave a PBM binding z-score of -0.283.
Still for that read-out and setting: as for GCTGCTAGGTCAAGTTGGTCAGCTAACGGGTACG, the figure is 0.651; as for CAAACTACGTCAAGAGGTCAAAGTCCGCTTCCCG, 5.87.
For the sequence AGTTACGGGTCAACGAGGTTATAGCACGCGTATA, the PBM binding z-score amounted to 0.781.
Still for that read-out and setting: as for ATCGCTAGGTAAAGTTCAGTGAAAGATCGATAGA, the figure is 0.609.
Same read-out and setting: the result for GCTGCTAGGTAAACTGATGGTCAGCTAAAGCTCG reads -0.956; that for TCATATAGGTAAATGCTAGGTGCAAGTCCGATCT, 0.11; that for CGTCCTAGGTCAAGGTCAGTGAAAGAGACTCGAA, 0.811.
The same measure, in the same setting: as for GCATATAGGTAATAAAAGGTGAAAGTCCGATTGT, the figure is 0.418; as for GCGACTGGGGCATCAGCAGGTCACCATAACTTAA, 0.749.
CCTCGGAGGACAGAAGCTCAGAGCTGTCCGCTTT yielded a PBM binding z-score of -0.873.
As for TCTATTAGTTGAAGGGCAAGCGACGAGTCCGTTT, the PBM binding z-score came out at 0.0576.
On the same count and under the same terms, the result for TGTCAAAGTTCAAACGTAACGTAAGTATCCACAC reads 5.78; that for CCTTACGGGTCACTGCAGGTTATAGCATCGGAGT, 1.13.
The same measure, in the same setting: as for CTAACTAGGTCAGAACAGGACAGTGAAGGATGAT, the figure is 0.159.
Still for that read-out and setting: as for TCTCGGAGGACACGATAGGTCAGAGCTCGACATC, the figure is 0.208.
In the case of AAACCAAGGTGATCGTGAGGTCGTTGATACTAAC, the PBM binding z-score came to 0.284.
On the same count and under the same terms, the result for CATACAGGGTCAGCTAGGCCAGAGTAGGGACGGC reads -0.378.
